Screening results from PubChem.
DAX1 inh-1 – inhibitors of human orphan nuclear receptor DAX1 (NR0B1); P51843; HEK293 Gal4-DAX1 luciferase reporter, luminescence; inhibition, % at 6.75 µM; actives 0.99% (n = 340,000); AID 504766;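 active = inhibition above the mean over all tested compounds plus 3 SD, cut at about 4.2% in these data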;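 also: 0% = DAX1-transfected cells with DMSO and 100% = empty-vector control cells with DMSO; inhibition shows as a rise in luminescence from relieved DAX1 repression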
Target sequence (P51843 207-470 limits assumed): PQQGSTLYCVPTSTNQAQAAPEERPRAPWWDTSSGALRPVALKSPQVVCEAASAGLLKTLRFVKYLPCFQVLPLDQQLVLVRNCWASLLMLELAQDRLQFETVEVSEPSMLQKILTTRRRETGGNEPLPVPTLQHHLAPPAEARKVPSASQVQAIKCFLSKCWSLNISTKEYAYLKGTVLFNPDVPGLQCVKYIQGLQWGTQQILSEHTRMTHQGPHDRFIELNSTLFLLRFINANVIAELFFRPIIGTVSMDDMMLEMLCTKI
ssDAF12 agonist – activates DAF-12 receptor from parasite S. stercoralis; HEK293 ssDAF-12/GRIP1 lit1-tk-luc reporter, luminescence; % of 3 µM dafachronic acid response; activation, % at 6.8 µM; actives 1% (n = 370,000); AID 652126;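 active = activation above the mean over all tested compounds plus 3 SD, cut at about 0.9% in these data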;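 also: 0% = DMSO-only wells and 100% = 3 µM delta7-dafachronic acid wells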
DAX1 inh-2 – blocks DAX1 repression of SF-1 activated StAR promoter. HEK293T StAR-luciferase reporter, SF-1/DAX-1 repression relief. actives 1.1% (n = 370,000). inhibition, % at 6.8 µM;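 active = inhibition above the mean over all tested compounds plus 3 SD, cut at about 3.6% in these data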;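 also: 0% = DAX-1 cells with DMSO and 100% = cells lacking DAX-1 with DMSO; higher inhibition means more luminescence from relief of DAX-1 repression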
hgDAF12 agonist – activates the H. glycines DAF-12 receptor ligand-binding domain; AID 687014; actives 1.8% (n = 370,000); HEK293 GAL4-hgDAF12 UAS-luciferase reporter, agonist luminescence; normalized to butyrate control; activation, % at 6.8 µM;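 active = activation above a cutoff set at the mean of all screened compounds plus 3 SD, cut at about 10% in these data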;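 also: 0% = DMSO wells and 100% = sodium butyrate wells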
hcDAF12 agonist – activators of H. contortus DAF-12 nuclear receptor | HEK293 hcDAF-12 lit1-tk-luc reporter, luminescence; 0% DMSO, 100% Δ7-dafachronic acid | activation, % at 6.8 µM | actives 1.4% (n = 370,000);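 active = activation above the mean of all tested compounds plus 3 SD, cut at about 5.5% in these data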;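 also: 100% = response to 3 µM Δ7-dafachronic acid high control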
LXRb hcDAF ctr – activates human LXR-beta, counter-screen for hcDAF-12 agonists; shares compounds with hcDAF12 agonist; HEK293 Gal4-LXR tk-luc reporter, luminescence, 24 h; normalized: DMSO 0%, positive control 100%; activation, % at 6.8 µM; 3,400 tested, under 10 active; AID 743027;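 active = mean percent activation of the reporter above a cutoff set as the average over tested compounds plus their standard deviation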
hcDAF12 conf – confirmation of H. contortus DAF-12 agonists | shares compounds with hcDAF12 agonist | AID 743032 | HEK293 hcDAF-12 lit1-tk-luc reporter, luminescence; % of Δ7-dafachronic acid response | actives 61% (n = 3,400) | activation, % at 6.8 µM;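 active = mean activation across triplicate tests above the threshold derived from the earlier primary screen, cut at about 5.5% in these data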;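 also: 0% = DMSO only wells and 100% = 3 µM Δ7-dafachronic acid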
Starred values were filed as active, the others as inactive. An excerpt weighted towards active compounds, which were near 4.1% of everything screened.

How did O=C(c1ccccc1)N1CC[C@H]2[C@H](CCCN2Cc2cc(F)cc(F)c2)C1 do in these assays?
ssDAF12 agonist: -1.9; DAX1 inh-2: -0.9; hgDAF12 agonist: 2.6; hcDAF12 agonist: -2.3

How did CCCOc1ccc(OCCSc2ncccn2)cc1 do in these assays?
DAX1 inh-1: 3.2; ssDAF12 agonist: -0.1; DAX1 inh-2: 2.5; hgDAF12 agonist: 9.8; hcDAF12 agonist: 6.8*; LXRb hcDAF ctr: 1.3; hcDAF12 conf: 4.8

Results for CCSc1ncc(/C=N/Nc2ccc(Cl)cc2)n1C ?
DAX1 inh-1: 3.5; ssDAF12 agonist: 1.6*; DAX1 inh-2: 2.6; hgDAF12 agonist: 9.6; hcDAF12 agonist: 11.6*; LXRb hcDAF ctr: 1.5; hcDAF12 conf: 10.0*

How did COc1ccccc1N(Cc1ccccc1)S(=O)(=O)c1cccc(C(=O)Nc2ccc(C(C)=O)cc2)c1 do in these assays?
DAX1 inh-1: 1.2; ssDAF12 agonist: 0.0; DAX1 inh-2: 0.6; hgDAF12 agonist: 8.0; hcDAF12 agonist: 11.5*; LXRb hcDAF ctr: -0.2; hcDAF12 conf: 2.6

What do the screens show for `O=P1(O)C=C(c2ccccc2)OC(c2ccccc2)=C1`?
DAX1 inh-1: 0.2; ssDAF12 agonist: 1.4*; DAX1 inh-2: 0.9; hgDAF12 agonist: 7.5; hcDAF12 agonist: 9.9*; LXRb hcDAF ctr: 0.6; hcDAF12 conf: 11.2*

How did O=S1(=O)c2ccc(N3CCSCC3)cc2Oc2ccccc2CN1Cc1cn(Cc2ccc(F)cc2)nn1 do in these assays?
ssDAF12 agonist: -0.9; DAX1 inh-2: -1.1; hgDAF12 agonist: -3.2; hcDAF12 agonist: -1.2

What do the screens show for `COc1ccc(-c2nc(SCc3ccccc3)n(C(=O)c3ccco3)n2)cc1`?
DAX1 inh-1: 0.7; ssDAF12 agonist: -0.8; DAX1 inh-2: -0.1; hgDAF12 agonist: 3.0; hcDAF12 agonist: -0.6

What do the screens show for `O=C(N/N=C/c1cccc(NC(=O)c2ccc(Cl)cc2)c1)c1ccc(O)cc1`?
DAX1 inh-1: -2.6; ssDAF12 agonist: -0.9; DAX1 inh-2: 1.0; hgDAF12 agonist: 7.5; hcDAF12 agonist: 0.2

How did O=C(CCN1CCC(c2ccccc2)C1)c1cccs1 (stereo not given) do in these assays?
DAX1 inh-1: 0.0; ssDAF12 agonist: -1.3; DAX1 inh-2: 0.1; hgDAF12 agonist: -0.8; hcDAF12 agonist: -1.3

What do the screens show for `COc1ccc(-c2cc(C(=O)Nc3ccc(C)c(C)c3)no2)cc1`?
DAX1 inh-1: 0.5; ssDAF12 agonist: -0.7; DAX1 inh-2: -0.2; hgDAF12 agonist: 1.2; hcDAF12 agonist: 2.6

What do the screens show for `O=C(CSc1ccccn1)Nc1ccc2c(c1)C(=O)c1ccccc1C2=O`?
DAX1 inh-1: -0.1; ssDAF12 agonist: -0.4; DAX1 inh-2: -0.8; hgDAF12 agonist: 9.0; hcDAF12 agonist: 6.8*; LXRb hcDAF ctr: 1.1; hcDAF12 conf: 4.6

How did COc1ccccc1NC(=O)OC1CC2CC1[C@H]1CCCCN1[C@H]2Cc1ccccc1 (stereo not given in full) do in these assays?
ssDAF12 agonist: -0.6; DAX1 inh-2: -0.1; hgDAF12 agonist: -1.0; hcDAF12 agonist: -0.4

How did O=C(NC1CCN(Cc2ccc(F)cc2)CC1)c1ccccc1 do in these assays?
DAX1 inh-1: 1.9; ssDAF12 agonist: -1.4; DAX1 inh-2: 0.1; hgDAF12 agonist: -0.8; hcDAF12 agonist: -1.6

Results for O=C(CC(SCCO)c1ccc([N+](=O)[O-])cc1)c1ccco1 (stereo not given) ?
DAX1 inh-1: 0.1; ssDAF12 agonist: -1.8; DAX1 inh-2: -1.4; hgDAF12 agonist: 0.4; hcDAF12 agonist: 7.1*; LXRb hcDAF ctr: 0.1; hcDAF12 conf: 1.2

What do the screens show for `O=C(N/N=C/c1ccccn1)c1ccc(Cl)cc1`?
DAX1 inh-1: 0.7; ssDAF12 agonist: -0.2; DAX1 inh-2: -0.1; hgDAF12 agonist: -0.7; hcDAF12 agonist: 0.6

How did CCN(C(=O)[C@@H](C)[C@@H](O)c1ccc(Cl)cc1)c1ccccc1 do in these assays?
ssDAF12 agonist: -1.3; DAX1 inh-2: -1.7; hgDAF12 agonist: -3.5; hcDAF12 agonist: -1.5

Results for Cc1ccc(NP(=O)(c2ccc(N(C)C)cc2NC(=O)c2cccs2)N2CCOCC2)cc1 (stereo not given) ?
DAX1 inh-1: -0.3; ssDAF12 agonist: 1.5*; DAX1 inh-2: 0.3; hgDAF12 agonist: 5.8; hcDAF12 agonist: 8.4*; LXRb hcDAF ctr: -0.4; hcDAF12 conf: 2.2
